Measured values reported in PubChem BioAssay (EPA / NIEHS).
Results filed as inconclusive are left out. The source made the active and inactive calls. How the source made its calls: active means hit-call score of the fitted dose curve at least 0.9, where 1 is the maximum; inconclusive means response in the unintended direction; inactive means score below 0.9.

Tests used:
Caspase-3 (Homo sapiens) = Caspase-3 (Homo sapiens) (UniProt P42574); assay: NVS_ENZ_hCASP3: NovaScreen (NVS) Enzymatic Assay for human Caspase 3 (CASP3) (AID 2283139)
Procedure, shortened: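 Recombinant human caspase-3 from E. coli with a fluorogenic substrate, read by fluorescence 1 h after dosing. Primary screen in duplicate at 25 uM. Actives (for example ≥30% inhibition) rerun as concentration-response up to 50 uM.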

[1] = target: human Caspase 8 (CASP8), CASP8 (gene 841) (UniProt Q14790); assay: NVS_ENZ_hCASP8: NovaScreen (NVS) Enzymatic Assay for human Caspase 8 (CASP8) (AID 2283146)
Procedure, shortened: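 E. coli-expressed enzyme was used in a cell-free fluorogenic substrate assay read 1 h after dosing. Loss of signal was scored relative to DMSO, and the primary screen was run in duplicate at 25 uM.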

[2] = target: human Caspase 2 (CASP2), CASP2 (gene 835) (UniProt P42575); assay: NVS_ENZ_hCASP2: NovaScreen (NVS) Enzymatic Assay for human Caspase 2 (CASP2) (AID 2283135)
Procedure, shortened: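 E. coli-expressed enzyme in a cell-free protease assay, fluorescence read 1 h after dosing. Compounds at 25 uM in duplicate, with concentration-response up to 50 uM for hits; loss of signal against DMSO baseline.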

[3] = target: human AMP-activated Protein Kinase, alpha 1 (AMPKa1), PRKAA1 (gene 5562) (UniProt Q13131); assay: NVS_ENZ_hAMPKa1: NovaScreen (NVS) Enzymatic Assay for human AMP-activated Protein Kinase, alpha 1 (AMPKa1) (AID 2283130)
Procedure, shortened: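 Recombinant human AMPKα1 activity was measured cell-free by fluorescent substrate conversion with electrophoretic mobility-shift separation, 1 h after dosing. Duplicate single-point screening was at 25 uM; actives (≥30% inhibition) were retested in concentration-response up to 50 uM.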

[4] = target: human Caspase 5 (CASP5), CASP5 (gene 838) (UniProt P51878); assay: NVS_ENZ_hCASP5: NovaScreen (NVS) Enzymatic Assay for human Caspase 5 (CASP5) (AID 2283137)
Procedure, shortened: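 E. coli-derived enzyme, cell-free, 2 h incubation, fluorescence intensity. 25 uM duplicate single-point; hits → concentration series to 50 uM. DMSO baseline, positive/negative controls on every plate.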

[5] = target: human Beta-secretase (BACE), BACE1 (gene 23621) (UniProt P56817); assay: NVS_ENZ_hBACE: NovaScreen (NVS) Enzymatic Assay for human Beta-secretase (BACE) (AID 2283140);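 further: hits are inhibitors that reduce fluorescent substrate signal versus DMSO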
Procedure, shortened: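 Compounds were first tested in duplicate at 25 uM, then actives in concentration series, against recombinant BACE1 from SF9 cells. Enzyme activity was measured by fluorescence intensity 1 hour after dosing, with DMSO as negative control.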

[6] = target: human Dual Specificity Protein Phosphatase 3 (DUSP3), DUSP3 (gene 1845) (UniProt P51452); assay: NVS_ENZ_hDUSP3: NovaScreen (NVS) Enzymatic Assay for human Dual Specificity Protein Phosphatase 3 (DUSP3) (AID 2283152);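 further: phosphatase activity of recombinant human DUSP3 on a fluorogenic substrate without cells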
Procedure, shortened: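 Cell-free assay with recombinant human DUSP3 and fluorogenic substrate, read by fluorescence intensity. Primary screen ran duplicate at 25 uM; actives followed up in concentration series; loss of signal versus DMSO scored.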

[7] = target: human AKT serine/threonine Kinase 2 (AKT2), AKT2 (gene 208) (UniProt P31751); assay: NVS_ENZ_hAKT2: NovaScreen (NVS) Enzymatic Assay for human AKT serine/threonine Kinase 2 (AKT2) (AID 2283141)
Procedure, shortened: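 Cell-free fluorescence/electrophoretic mobility shift readout of recombinant human AKT2 activity, 1 h after chemical dosing. Duplicate primary screen at 25 uM, then singleton concentration-response up to 50 uM; loss of signal versus DMSO baseline.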

[8] = target: human Caspase 4 (CASP4), CASP4 (gene 837) (UniProt P49662); assay: NVS_ENZ_hCASP4: NovaScreen (NVS) Enzymatic Assay for human Caspase 4 (CASP4) (AID 2283143)
Procedure, shortened: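 The cell-free assay used E. coli-expressed enzyme with a fluorogenic substrate, read 2 h after dosing. Signal loss was scored versus DMSO. Screening was in duplicate at 25 uM, then singleton concentration-response up to 50 uM.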

[9] = target: human Casein Kinase 1-delta (CK1D), CSNK1D (gene 1453) (UniProt P48730); assay: NVS_ENZ_hCK1D: NovaScreen (NVS) Enzymatic Assay for human Casein Kinase 1-delta (CK1D) (AID 2283148)
Procedure, shortened: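 Recombinant human CK1-delta, cell-free; fluorescent substrate with electrophoretic mobility-shift separation of product, read 1 h after dosing. Single 25 uM duplicate screen, then concentration-response up to 50 uM; loss of signal vs DMSO.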

[10] = target: human Colony Stimulating Factor 1 Receptor (CSF1R), CSF1R (gene 1436) (UniProt P07333); assay: NVS_ENZ_hCSF1R: NovaScreen (NVS) Enzymatic Assay for human Colony Stimulating Factor 1 Receptor (CSF1R) (AID 2283150)
Procedure, shortened: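 Cell-free recombinant human CSF1R kinase with fluorescent substrate, product separated by electrophoretic mobility shift; read 1 h after dosing. Primary screen at 25 uM in duplicate, actives then in concentration-response up to 50 uM, relative to DMSO.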

Sequence of human Beta-secretase (BACE), BACE1 (gene 23621) (P56817 whole entry, looked up): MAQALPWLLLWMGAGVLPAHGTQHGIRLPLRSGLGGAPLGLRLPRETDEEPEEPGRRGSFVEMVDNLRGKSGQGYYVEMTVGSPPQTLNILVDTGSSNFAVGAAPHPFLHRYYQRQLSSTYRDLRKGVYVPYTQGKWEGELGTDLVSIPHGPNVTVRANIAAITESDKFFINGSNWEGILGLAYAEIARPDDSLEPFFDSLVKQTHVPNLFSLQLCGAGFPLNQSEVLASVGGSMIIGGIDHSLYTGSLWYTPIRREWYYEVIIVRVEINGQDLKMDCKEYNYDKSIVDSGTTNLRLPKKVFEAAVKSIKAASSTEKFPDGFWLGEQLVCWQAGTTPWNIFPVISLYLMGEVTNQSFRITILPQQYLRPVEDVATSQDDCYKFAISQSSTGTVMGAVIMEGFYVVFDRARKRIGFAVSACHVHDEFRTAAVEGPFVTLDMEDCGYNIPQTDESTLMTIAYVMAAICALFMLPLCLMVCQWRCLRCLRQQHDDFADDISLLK
Sequence of human Caspase 8 (CASP8), CASP8 (gene 841) (Q14790 whole entry, looked up): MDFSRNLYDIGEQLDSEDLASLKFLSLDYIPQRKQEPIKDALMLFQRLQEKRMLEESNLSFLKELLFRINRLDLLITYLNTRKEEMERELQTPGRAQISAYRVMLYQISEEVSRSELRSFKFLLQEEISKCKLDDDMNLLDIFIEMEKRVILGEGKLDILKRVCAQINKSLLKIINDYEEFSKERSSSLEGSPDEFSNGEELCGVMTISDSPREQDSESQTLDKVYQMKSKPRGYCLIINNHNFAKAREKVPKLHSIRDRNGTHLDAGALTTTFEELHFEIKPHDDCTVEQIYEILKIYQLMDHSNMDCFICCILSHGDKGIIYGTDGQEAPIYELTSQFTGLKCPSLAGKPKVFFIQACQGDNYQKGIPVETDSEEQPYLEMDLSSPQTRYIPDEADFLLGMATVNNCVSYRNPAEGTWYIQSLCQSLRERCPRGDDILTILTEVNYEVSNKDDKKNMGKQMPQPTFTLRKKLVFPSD
Sequence of Caspase-3 (Homo sapiens) (P42574 whole entry, looked up): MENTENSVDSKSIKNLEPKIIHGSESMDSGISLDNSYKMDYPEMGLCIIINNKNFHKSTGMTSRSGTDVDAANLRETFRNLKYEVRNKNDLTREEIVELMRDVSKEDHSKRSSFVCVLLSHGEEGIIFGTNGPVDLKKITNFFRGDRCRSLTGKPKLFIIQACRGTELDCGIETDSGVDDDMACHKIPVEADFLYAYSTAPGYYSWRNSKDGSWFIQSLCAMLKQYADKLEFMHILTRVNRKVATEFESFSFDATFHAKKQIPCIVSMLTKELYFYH
Sequence of human Caspase 5 (CASP5), CASP5 (gene 838) (P51878 whole entry, looked up): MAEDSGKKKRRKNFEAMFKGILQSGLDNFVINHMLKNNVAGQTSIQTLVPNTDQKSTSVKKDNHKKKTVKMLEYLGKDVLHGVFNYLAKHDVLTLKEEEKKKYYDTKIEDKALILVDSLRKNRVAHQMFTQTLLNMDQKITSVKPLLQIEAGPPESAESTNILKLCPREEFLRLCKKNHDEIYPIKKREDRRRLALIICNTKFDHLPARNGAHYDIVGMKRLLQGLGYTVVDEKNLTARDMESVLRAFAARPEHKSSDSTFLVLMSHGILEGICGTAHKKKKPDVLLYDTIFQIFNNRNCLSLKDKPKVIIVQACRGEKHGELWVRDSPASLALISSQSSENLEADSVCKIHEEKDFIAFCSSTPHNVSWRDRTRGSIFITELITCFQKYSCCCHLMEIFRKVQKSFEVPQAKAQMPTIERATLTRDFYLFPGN
Sequence of human Dual Specificity Protein Phosphatase 3 (DUSP3), DUSP3 (gene 1845) (P51452 whole entry, looked up): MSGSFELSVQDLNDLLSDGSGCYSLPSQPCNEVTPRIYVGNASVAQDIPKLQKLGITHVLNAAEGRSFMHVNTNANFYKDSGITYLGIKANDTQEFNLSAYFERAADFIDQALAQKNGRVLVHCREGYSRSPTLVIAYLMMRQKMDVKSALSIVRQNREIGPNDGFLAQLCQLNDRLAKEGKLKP
Sequence of human Casein Kinase 1-delta (CK1D), CSNK1D (gene 1453) (P48730 whole entry, looked up): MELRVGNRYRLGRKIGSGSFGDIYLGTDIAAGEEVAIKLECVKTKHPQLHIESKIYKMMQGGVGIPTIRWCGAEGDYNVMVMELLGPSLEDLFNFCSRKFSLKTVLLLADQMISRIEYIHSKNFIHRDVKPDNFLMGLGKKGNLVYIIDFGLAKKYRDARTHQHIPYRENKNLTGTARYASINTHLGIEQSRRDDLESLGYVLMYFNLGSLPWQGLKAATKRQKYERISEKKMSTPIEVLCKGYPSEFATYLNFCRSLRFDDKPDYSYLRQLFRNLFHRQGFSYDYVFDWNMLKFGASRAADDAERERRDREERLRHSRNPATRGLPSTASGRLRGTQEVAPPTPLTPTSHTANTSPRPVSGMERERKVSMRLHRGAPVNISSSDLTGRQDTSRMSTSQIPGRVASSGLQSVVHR
Sequence of human AKT serine/threonine Kinase 2 (AKT2), AKT2 (gene 208) (P31751 whole entry, looked up): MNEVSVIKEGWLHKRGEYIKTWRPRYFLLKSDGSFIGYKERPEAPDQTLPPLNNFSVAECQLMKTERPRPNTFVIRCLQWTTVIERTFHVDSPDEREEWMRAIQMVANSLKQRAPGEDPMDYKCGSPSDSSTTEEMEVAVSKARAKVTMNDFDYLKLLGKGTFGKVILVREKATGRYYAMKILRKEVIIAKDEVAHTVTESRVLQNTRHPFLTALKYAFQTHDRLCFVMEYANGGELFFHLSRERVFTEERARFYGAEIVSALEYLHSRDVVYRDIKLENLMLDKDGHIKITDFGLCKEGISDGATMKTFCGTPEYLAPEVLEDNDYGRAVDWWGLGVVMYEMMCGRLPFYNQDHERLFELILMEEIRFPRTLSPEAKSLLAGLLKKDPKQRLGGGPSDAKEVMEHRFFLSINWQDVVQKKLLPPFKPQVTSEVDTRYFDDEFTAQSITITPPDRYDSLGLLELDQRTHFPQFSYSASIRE
Sequence of human Colony Stimulating Factor 1 Receptor (CSF1R), CSF1R (gene 1436) (P07333 whole entry, looked up): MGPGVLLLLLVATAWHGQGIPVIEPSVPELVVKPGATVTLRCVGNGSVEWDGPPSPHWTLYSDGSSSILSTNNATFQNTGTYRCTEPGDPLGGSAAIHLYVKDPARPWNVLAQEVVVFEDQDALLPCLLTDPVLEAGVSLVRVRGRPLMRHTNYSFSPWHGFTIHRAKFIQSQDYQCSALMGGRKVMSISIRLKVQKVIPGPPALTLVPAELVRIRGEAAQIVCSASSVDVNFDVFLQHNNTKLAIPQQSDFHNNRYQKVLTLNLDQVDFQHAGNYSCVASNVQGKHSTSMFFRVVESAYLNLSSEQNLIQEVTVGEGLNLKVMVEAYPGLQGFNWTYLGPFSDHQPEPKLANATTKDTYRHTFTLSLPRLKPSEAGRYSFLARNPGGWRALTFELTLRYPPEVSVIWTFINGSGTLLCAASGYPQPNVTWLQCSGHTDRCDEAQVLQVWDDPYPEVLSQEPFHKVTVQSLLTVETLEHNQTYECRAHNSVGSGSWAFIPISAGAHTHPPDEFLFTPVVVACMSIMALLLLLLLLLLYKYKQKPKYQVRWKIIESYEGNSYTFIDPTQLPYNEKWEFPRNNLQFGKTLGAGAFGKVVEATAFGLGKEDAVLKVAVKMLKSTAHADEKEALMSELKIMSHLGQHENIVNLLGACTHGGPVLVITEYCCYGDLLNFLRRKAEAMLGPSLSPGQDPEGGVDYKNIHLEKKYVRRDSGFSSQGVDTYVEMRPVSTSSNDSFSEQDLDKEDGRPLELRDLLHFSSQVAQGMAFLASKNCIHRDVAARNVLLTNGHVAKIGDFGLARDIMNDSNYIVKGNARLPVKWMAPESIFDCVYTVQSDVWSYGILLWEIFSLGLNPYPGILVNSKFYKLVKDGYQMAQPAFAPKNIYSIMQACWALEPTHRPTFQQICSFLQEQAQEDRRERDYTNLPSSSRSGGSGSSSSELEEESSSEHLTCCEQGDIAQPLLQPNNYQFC
Sequence of human Caspase 4 (CASP4), CASP4 (gene 837) (P49662 whole entry, looked up): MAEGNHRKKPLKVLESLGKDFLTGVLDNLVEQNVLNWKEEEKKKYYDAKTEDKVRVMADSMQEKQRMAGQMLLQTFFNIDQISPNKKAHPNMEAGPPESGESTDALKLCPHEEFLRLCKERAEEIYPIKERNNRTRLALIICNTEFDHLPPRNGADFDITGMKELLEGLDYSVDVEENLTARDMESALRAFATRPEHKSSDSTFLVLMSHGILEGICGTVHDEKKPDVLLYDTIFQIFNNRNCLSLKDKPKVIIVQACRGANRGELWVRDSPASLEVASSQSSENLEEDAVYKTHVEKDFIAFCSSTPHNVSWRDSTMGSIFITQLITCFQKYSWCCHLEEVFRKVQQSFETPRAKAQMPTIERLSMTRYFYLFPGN
Sequence of human Caspase 2 (CASP2), CASP2 (gene 835) (P42575 whole entry, looked up): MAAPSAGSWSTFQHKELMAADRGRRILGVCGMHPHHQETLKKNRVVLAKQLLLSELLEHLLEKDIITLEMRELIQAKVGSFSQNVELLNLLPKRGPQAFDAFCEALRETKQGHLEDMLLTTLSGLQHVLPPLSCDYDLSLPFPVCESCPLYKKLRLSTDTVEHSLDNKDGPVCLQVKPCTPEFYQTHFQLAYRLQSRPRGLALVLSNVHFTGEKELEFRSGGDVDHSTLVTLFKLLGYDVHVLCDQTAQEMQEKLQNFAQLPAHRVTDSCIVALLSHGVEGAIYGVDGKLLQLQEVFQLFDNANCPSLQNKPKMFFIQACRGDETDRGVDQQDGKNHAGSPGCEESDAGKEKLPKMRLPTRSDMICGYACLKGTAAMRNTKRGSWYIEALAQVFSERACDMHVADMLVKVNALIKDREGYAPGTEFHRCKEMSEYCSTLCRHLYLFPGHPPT

COc1ccc(C(=CC(=O)N2CCOCC2)c2ccc(Cl)cc2)cc1OC
outcome (Caspase-3 (Homo sapiens)): inactive | outcome [1]: inactive

O=c1ccc(=O)[nH][nH]1
outcome [2]: inactive

CC[C@H](C)[C@H]1O[C@]2(C=C[C@@H]1C)C[C@@H]1C[C@@H](C/C=C(\C)[C@@H](O[C@H]3C[C@H](OC)[C@@H](O[C@H]4C[C@H](OC)[C@@H](NC)[C@H](C)O4)[C@H](C)O3)[C@@H](C)/C=C/C=C3\CO[C@@H]4[C@H](O)C(C)=C[C@@H](C(=O)O1)[C@]34O)O2
AC50 [3]: 14.6 µM (active) | outcome [4]: inactive | outcome (Caspase-3 (Homo sapiens)): inactive | AC50 [5]: 9.68 µM (active) | outcome [6]: inactive

C#CCC1=C(C)C(OC(=O)C2C(C=C(C)C)C2(C)C)CC1=O (stereo not given)
outcome [5]: inactive | outcome [6]: inactive

Cc1ccn2nc(S(=O)(=O)Nc3c(F)cccc3F)nc2n1
outcome [4]: inactive

CCCCSP(=O)(SCCCC)SCCCC
outcome [5]: inactive

CC(COc1ccc(Oc2ccccc2)cc1)Oc1ccccn1 (stereo not given)
AC50 [5]: 37.2 µM (active)

CSc1nnc(C(C)(C)C)c(=O)n1N
outcome [7]: inactive

CCC(=O)Nc1ccc(Cl)c(Cl)c1
outcome [8]: inactive | AC50 [9]: 23.6 µM (active)

Nc1nc(N)nc(NC2CC2)n1
outcome [1]: inactive | AC50 [9]: 16.3 µM (active)

Cc1nn(-c2cc(NS(C)(=O)=O)c(Cl)cc2Cl)c(=O)n1C(F)F
outcome [1]: inactive

CCCOc1nn(C(=O)NS(=O)(=O)c2ccccc2C(=O)OC)c(=O)n1C
outcome [10]: inactive
